Measurements from PubChem BioAssay AID504466 (National Center for Advancing Translational Sciences (NCATS), 2011).
Out of some 330,000 compounds screened, about 4,200 (1.3%) were called active. About 6% were inconclusive and are not listed. The list comes from a sample in which actives are over-represented; it also holds similar structures and randomly drawn compounds. Unmarked numbers belong to inactive results. Calls come from the whole dose curve; as a rule, active = well fitted activation curve with a large enough effect; inconclusive = small, poorly fitted or top-dose-only effect; inactive = no such curve, though single readings can be large or run the other way.

test: qHTS screen for small molecules that induce genotoxicity in human embryonic kidney (HEK293T) cells expressing luciferase-tagged ELG1; details: HEK293T ELG1-luciferase reporter, luminescence, 16 h; series mostly up to 46 µM; activity change, positive = activation: at the top concentration; note: nearly all actives have a fitted effect of over 60% in size; for activity change, positive = activation: % of control where 0% means no effect
Outline: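 Luminescence read-out: rising ELG1-luciferase signal, reflecting elevated ELG1 protein under genetic stress, flags genotoxic compounds. Cells were treated for 16 hr at 37 °C before ONE-Glo detection.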
Potency is the fitted concentration of half-maximal effect.

| Structure (SMILES) | Potency | activity change, positive = activation |
| --- | --- | --- |
| CCOC(=O)[C@@H]1[C@H]2COc3ccc(Br)cc3[C@H]2N2C(=O)N(c3ccc(C)cc3)C(=O)[C@@]12C |  | -1.54% |
| O=C(c1ccc(F)cc1)n1c(=S)nc2ccccn21 | 0.651 µM (active) |  |
| Cc1ccc2nc(-c3ccc(NC(=O)CN(C)S(=O)(=O)c4ccccc4)cc3)sc2c1 | 5.8 µM (active) |  |
| CC[C@]12c3[nH]c4cc(CCC(=O)N(C)C)ccc4c3CCN1C(=O)[C@@H](CC(=O)NCCCn1ccnc1)C[C@@H]2C(=O)N1CCN(C(=O)C2CC2)CC1 |  | 2.47% |
| O=C(COc1ccc2oc3c(c2c1)CCCC3)Nc1ccccn1 | 16.4 µM (active) |  |
| CC(Oc1ccc2c(-c3ccccc3)cc(=O)oc2c1)C(=O)NC(Cc1c[nH]c2ccccc12)C(=O)O (stereo not given) |  | 2.46% |
| COc1ccc(-c2nc(-c3ccccc3)no2)c(OC)c1 | 0.058 µM (active) |  |
| Cc1ccc(S(=O)(=O)NCCC(=O)Nc2ccc(C)c(Cl)c2)cc1C |  | -1.62% |
| O=C(NCCCNC(=O)c1ccccc1Cl)c1cnccn1 |  | 1.2% |
| CN(Cc1ccc(F)cc1)C(=O)CN1C(=O)c2ccccc2S1(=O)=O |  | 1.21% |
| COC(=O)[C@]1(CC(C)C)N[C@H](c2ccc(SC3CCCCC3)cc2)[C@@H]2C(=O)N(C)C(=O)[C@@H]21 |  | -8.21% |
| COc1ccc(/C=N/OCC(=O)N(Cc2ccccc2)c2ccccc2C(=O)O)cc1 |  | 1.68% |
| CC(=O)Nc1cccc(C(=O)OCC(=O)NCc2cc(C)c(O)c(C)c2)c1 | 14.6 µM (active) |  |
| COc1cc(/C=C/C(=O)OCC(=O)NC2CC2)cc(OC)c1OC |  | 1.1% |
| CC(=O)Nc1ccc(NC(=S)NC(=O)/C=C/c2ccccc2)cc1 |  | -5.8% |
| C=CCC[C@@H](Cc1ccc(F)cc1)C(=O)OC[C@H](Cc1c[nH]c2ccccc12)NC(=O)[C@@H](CC=C)CC(=O)N(CCO)Cc1ccccc1 |  | -11% |
| Cc1ccc(SCCC(=O)Nc2cc(C)on2)cc1 |  | 1.06% |
| Cc1ccc(S(=O)(=O)NC[C@H]2O[C@@H](n3cnc4c(N)ncnc43)[C@H](O)[C@@H]2O)s1 |  | 4.37% |
| Cc1ccc(S(=O)(=O)N2[C@@H](c3ccc(Br)cc3)C(C(=O)O)=C[C@H]2CC2CCCC2)cc1 |  | 0.375% |
| CC[C@]12c3[nH]c4ccc(Cl)cc4c3CCN1C(=O)[C@@H](CC(=O)NCCCOC)C[C@@H]2C(=O)N1CCN(C(=O)C2CC2)CC1 |  | 7.73% |
| COc1ccccc1OCC(=O)O/N=C(\N)c1ccccn1 | 9.2 µM (active) |  |
| CSc1ccccc1NC(=O)c1cnc2sc(C)cn2c1=O | 3.26 µM (active) |  |
| O=C(NCCc1ccco1)c1ccc(OCc2cn3ccccc3n2)cc1 |  | 9.93% |
| CN(C(=O)CSc1cccc[n+]1[O-])C1CCCCC1 |  | 2.05% |

| Structure (SMILES) | Potency | activity change, positive = activation |
| --- | --- | --- |
| COc1ccc(-n2ncc3c(N4CCCc5ccccc54)ncnc32)cc1 | 1.16 µM (active) |  |
| COc1ccccc1OCC(=O)OCc1cc(-c2ccco2)on1 |  | -0.824% |
| Cc1ccc(-n2nc3ccc(NC(=O)/C=C/c4ccco4)cc3n2)cc1C |  | 19.8% |
| Oc1ccc(/C=N/Nc2nc(-c3ccccc3F)nc3ccccc23)c(O)c1 |  | -11.4% |
| CN(C)c1ccc(-c2nnc(-c3cccnc3)o2)cc1 | 10.3 µM (active) |  |
| Cc1cc2nc(SCCN3CCOCC3)[nH]c2cc1C | 18.4 µM (active) |  |
| O=C(Nc1cccc(NC(=O)c2ccco2)c1)c1cnccn1 |  | -4.27% |
| CCN(CC(=O)NCc1ccc(F)cc1)S(=O)(=O)c1ccc(Cl)s1 |  | -3.18% |
| Cc1ccc(C(=O)Nc2ccc3c(c2)OCCO3)cc1S(=O)(=O)N1CCOCC1 |  | 10.5% |
| NS(=O)(=O)c1ccc(CNC(=S)NC(=O)c2ccco2)cc1 |  | 2.68% |
| COc1cc(C(=O)OCc2ccc([N+](=O)[O-])cc2)cc(OC)c1OC |  | 5.71% |
| N#CC(Cc1cc2ccccc2n1S(=O)(=O)c1ccccc1)OCc1ccccc1 (stereo not given) |  | -2.05% |
| Cc1ccc(C(=O)NNC(=O)CSc2nnc3ccccn23)cc1 |  | -1.99% |
| CC[C@@]1(C(=O)OC)N[C@H](CN(C)C(C)=O)[C@@H]2C(=O)N(C)C(=O)[C@@H]21 |  | 1.22% |
| CC1CCCCC12NC(=O)N(CC(=O)N1CCN(c3ccccc3)CC1)C2=O (stereo not given) |  | -1.11% |
| CN(C(=O)COC(=O)Cc1ccccc1[N+](=O)[O-])C1CCS(=O)(=O)C1 (stereo not given) |  | 1.71% |
| Cc1nn(Cc2ccc(Cl)c(Cl)c2)c(C)c1NC(=O)c1cc(C2CC2)on1 |  | 2.15% |
| COc1cc(OC)cc(C(=O)NC(C(=O)N2CCC2)C(C)C)c1 (stereo not given) |  | -0.193% |
| O=C(Nc1ccc(C(=O)O)c(O)c1)c1ccccc1 |  | -0.0454% |
| Cc1ccc(N2C(=O)N3[C@@H]4c5ccccc5OC[C@@H]4[C@@H](c4ccccc4)[C@@]3(C)C2=O)cc1 |  | -0.332% |
| Cn1nnnc1SCC(=O)Nc1sccc1C(N)=O |  | 4.53% |
| c1ccc(CCN2CN=C(Nc3nc4ccccc4o3)NC2)cc1 | 18.4 µM (active) |  |
| CC1CCCCC1NC(=O)COc1ccc(C#N)cc1 (stereo not given) |  | 0.621% |
| COc1ccc(Nc2nc(NCc3ccco3)nc(N/N=C/c3ccccc3Cl)n2)cc1 |  | -0.416% |

| Structure (SMILES) | Potency | activity change, positive = activation |
| --- | --- | --- |
| Cc1ccc(S(=O)(=O)N2CCN(C(=O)CN3C(=O)NC(C)(c4ccc(Cl)cc4)C3=O)CC2)c(C)c1 (stereo not given) |  | -3.81% |
| COc1ccc2sc(-c3ccc(N(C)C)cc3)c(-c3ccc4cc[nH]c4c3)c2c1 |  | 17.5% |
| COc1ccc(-n2ncc3c(SCC(=O)NNC(C)=O)ncnc32)cc1 |  | 15.2% |
| Cc1cc(C(C)(C)C)n2nc(C)c(-c3ccccc3)c2n1 |  | -0.426% |
| COc1cc(OC)cc(C(=O)NCC(=O)OCC(=O)NC(C)CCc2ccccc2)c1 (stereo not given) |  | 4.19% |
| COc1cc(/C=N/N2CCN(c3ccccc3)CC2)ccc1OC(C)=O |  | 9.3% |
| Cc1cc(C(=O)CSc2nc(N)cc(=O)[nH]2)c(C)n1-c1cccc(F)c1 |  | 9.74% |
| Cc1ccc(-n2nc3cc(Cl)c(NC(=O)c4ccco4)cc3n2)cc1 | 11.6 µM (active) |  |
| CC1(C)CC[C@@]2(C(=O)O)C(C1)C1=CCC3[C@@]4(C)CC[C@H](O)C(C)(C)C4CC[C@@]3(C)[C@]1(C)C[C@H]2O (stereo not given in full) |  | -0.0114% |
| CC(C)Cn1c(SCC(=O)Nc2ccc(Cl)cc2F)nc(O)cc1=O |  | 0.616% |
| CC(=O)Nc1ccc(/C=N/NC(=O)c2cccs2)cc1 | 16.4 µM (active) |  |
| Nc1c(-c2ccc(F)cc2)cnc2ncnn12 |  | 4.95% |
| O=C(CSc1nnc2ccccn12)c1ccccc1 | 11.6 µM (active) |  |
| CN(C(=O)c1cccc(NC(=O)C2CCN(C(=O)OC(C)(C)C)CC2)c1)C1CCC1 |  | -4.07% |
| COc1cccc(-c2nnc(SCCOc3ccc4c(C)cc(=O)oc4c3)o2)c1 |  | 2.37% |
| CN(Cc1ccc(CNC[C@H]2O[C@@H](n3cnc4c(N)ncnc43)[C@H](O)[C@@H]2O)o1)S(C)(=O)=O |  | 0.515% |
| COc1ccc(C(=O)CC(=O)c2ccc(C)cc2)c(O)c1 |  | -0.576% |
| CCCOC(=O)C1=C(C)NC2=C(C(=O)C(C(=O)OC)C(C)C2)C1c1ccc(N(C)C)cc1 (stereo not given) |  | 0.467% |
| CCC(CO)Oc1cc(NC(=O)c2cccc3ccccc23)c2ncn(C(C)C)c2c1 (stereo not given) |  | -6.25% |
| Cc1ccc(C(=O)c2c(NC(=O)c3ccccc3)sc(C)c2C)cc1 |  | -2.49% |
| COCCn1c(C)cc(C(=O)CN2c3cccc4cccc(c34)S2(=O)=O)c1C |  | 6.69% |
| C[C@@H]1CN([C@H](C)CO)C(=O)c2cc(NC(=O)NC3CCCCC3)ccc2O[C@H]1CN(C)S(C)(=O)=O |  | -0.246% |
